Hits are enriched below; roughly 12% of the tested compounds scored in any of these assays.
BAZ2B inh = inhibitors of human BAZ2B bromodomain; AlphaScreen BAZ2B-H3K14Ac peptide displacement; Potency, µM (series often up to 114 µM), most hits filed as inhibitors; 4.4% of 360,000 active; AID 504333; note: nearly all actives have a fitted effect of over 60% in size
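Multi-concentration screen (max 110 uM) measuring displacement of acetylated histone H3 peptide from BAZ2B by AlphaScreen, using 50 nM protein, 50 nM peptide and 10 ug/mL streptavidin donor plus Ni-chelate acceptor beads.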
G9a block = inhibitors of human histone lysine methyltransferase G9a. G9a H3K9 monomethylation, AlphaScreen, 2 h. Potency, µM (top dose mostly 102 µM), most hits filed as inhibitors. 8.8% of 350,000 active. AID 504332; note: nearly all actives have a fitted effect of over 75% in size
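Signal arises when biotinylated H3K9 peptide, once monomethylated, bridges streptavidin donor and antibody-captured acceptor beads. Enzyme at 20 nM was preincubated 15 min with test compounds; peptide 500 nM and SAM 20 uM then reacted for 2 h.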
HP1b chromo inh = inhibitors of HP1-beta chromodomain binding to methylated histone tails. AlphaScreen HP1-beta / biotin-H3K9me3 peptide binding. 0.56% of 390,000 active. Potency, µM (titrated, usually from 114 µM), hits mostly inhibitors. P83916; note: nearly all actives have a fitted effect of over 70% in size
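HP1-beta protein (50 nM final) preincubated 30 min at room temperature with biotinylated H3(1-18)K9me3 peptide (50 nM) in PBS pH 7.4, 0.01% Tween-20, then compound added for 30 min. AlphaScreen streptavidin donor/nickel chelate acceptor beads (10 ug/mL final), 30 min dark, luminescence read.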
Sfp inh = inhibitors of Bacillus subtilis Sfp phosphopantetheinyl transferase | Q9F4F7 | Biochemical Sfp PPTase activity, qHTS | Potency, µM, hits mostly inhibitors | 3.5% of 310,000 active;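 note: the enzyme is Sfp with the accession as filed and its product quenches rhodamine fluorescence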
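With Hepes-Na pH 7.6 buffer containing 10 mM MgCl2, Sfp (15 nM) modified BHQ-2-YbbR (12.5 uM) using rhodamine-CoA (5 uM). Two reads 30 minutes apart at 525/598 nm yielded each well's rate.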
JMJD2A Tudor inh = inhibitors of human JMJD2A Tudor domain. O75164. AlphaScreen JMJD2A-Tudor / H3K4me3 peptide binding. Potency, µM (titrated, usually from 114 µM), usual class: inhibitors. 4.4% of 390,000 active. AID 504339; note: nearly all actives have a fitted effect of over 50% in size
Target sequence (O75164 whole entry, looked up, the tested form may be a part): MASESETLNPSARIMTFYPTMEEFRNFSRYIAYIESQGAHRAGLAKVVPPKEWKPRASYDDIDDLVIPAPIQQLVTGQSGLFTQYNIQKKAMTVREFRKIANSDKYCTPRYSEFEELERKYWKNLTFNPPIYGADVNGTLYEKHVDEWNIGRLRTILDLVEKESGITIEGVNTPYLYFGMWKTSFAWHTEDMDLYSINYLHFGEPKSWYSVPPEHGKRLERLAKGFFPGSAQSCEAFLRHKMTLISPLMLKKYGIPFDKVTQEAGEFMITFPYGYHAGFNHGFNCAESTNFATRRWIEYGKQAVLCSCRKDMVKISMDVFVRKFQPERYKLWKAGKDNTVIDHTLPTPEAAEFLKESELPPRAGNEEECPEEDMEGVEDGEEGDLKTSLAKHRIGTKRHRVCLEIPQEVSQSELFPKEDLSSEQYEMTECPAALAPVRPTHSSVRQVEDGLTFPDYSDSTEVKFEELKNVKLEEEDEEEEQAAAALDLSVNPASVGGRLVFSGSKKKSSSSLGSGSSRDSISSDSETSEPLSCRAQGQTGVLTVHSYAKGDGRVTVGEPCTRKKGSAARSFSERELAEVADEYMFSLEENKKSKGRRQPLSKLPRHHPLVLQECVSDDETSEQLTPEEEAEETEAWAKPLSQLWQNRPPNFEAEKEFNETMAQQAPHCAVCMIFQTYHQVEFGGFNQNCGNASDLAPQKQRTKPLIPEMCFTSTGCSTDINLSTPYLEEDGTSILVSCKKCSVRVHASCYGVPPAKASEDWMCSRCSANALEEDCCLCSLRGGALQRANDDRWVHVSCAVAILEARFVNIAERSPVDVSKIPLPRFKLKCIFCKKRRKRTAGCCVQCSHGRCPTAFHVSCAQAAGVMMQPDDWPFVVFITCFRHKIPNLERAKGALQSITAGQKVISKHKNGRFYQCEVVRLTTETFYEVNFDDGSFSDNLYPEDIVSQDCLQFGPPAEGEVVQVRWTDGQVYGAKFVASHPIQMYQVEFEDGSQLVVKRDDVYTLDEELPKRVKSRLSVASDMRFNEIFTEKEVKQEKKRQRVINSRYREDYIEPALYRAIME
L3MBTL1 block = L3MBTL1 (human) inhibition; Q9Y468; 0.66% of 230,000 active; AlphaScreen L3MBTL1–H3K9me1 peptide binding; Potency, µM (top dose mostly 57.1 µM), actives largely listed as inhibitors; note: nearly all actives have a fitted effect of over 60% in size
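L3MBTL1 50 nM + b-AHA-H3(1-15)K9me1 75 nM, 30 min RT; compound added, 30 min RT; streptavidin donor/Ni-chelate acceptor beads 10 ug/mL each final, 30 min RT dark; AlphaScreen read.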
Hits are given with their value; . = inactive; ? = inconclusive; / = no result given; ! = a repeat was not active; [ ] = another dose, or the depositor's remark. Calls come from the whole dose curve; as a rule, active = well fitted curve in the direction sought with a large enough effect; inconclusive = small, poorly fitted or top-dose-only effect, or another doubt; inactive = no such curve, though single readings can be large; an effect the other way counts as inactive or inconclusive.

SMILES	BAZ2B inh	G9a block	HP1b chromo inh	Sfp inh	JMJD2A Tudor inh	L3MBTL1 block
Cc1oc(=O)c(NC(=O)c2ccc(Cl)cc2)cc1C(=O)c1ccccc1	.	/	.	8.9µM	?	.
COc1ccc(N2CCN(C(=O)c3ccc4[nH]c(C)c(C)c4c3)CC2)cc1	40µM	.[12.7 µM]	.	.	.	/
Cc1cccc(OCC(=O)N/N=C/C=C/c2ccco2)c1	?	8.91µM	.	?	.	?
C[N+](C)(C)c1ccc(/C=N/Nc2nc(Cl)c(C#N)c(Cl)c2Cl)cc1	50.1µM	?	.	.	31.6µM	.
COc1ccc(S(=O)(=O)NCC(c2ccc(N(C)C)cc2)N2CCc3ccccc32)cc1 (stereo not given)	?	12.6µM	?	/	22.4µM	/
CCOC(=O)C1(CCOC)CCN(Cc2cccc(OCc3ccccc3)c2)CC1	.	.	.	?	.	.
N#Cc1nc(COc2ccc(Cl)cc2)oc1NCc1ccc2c(c1)OCO2	?	28.2µM	?	.	.	/
Cc1cccc(C(=O)n2c(=S)nc3ccccn32)c1	.	2.2µM	.	40µM	.	/
CCc1ccc(NC(=O)NCCN2CCN(c3ccc(OC)cc3)CC2)cc1	?	10µM	.	.	.	/
CCOC(=O)c1nc(C)sc1-c1ccnn1S(=O)(=O)c1ccccc1C(F)(F)F	.	/	.	50µM	.	.
CN(C)c1ccc(NC(=O)CN2CCC(N3CCCCC3)CC2)cc1	45µM	2.2µM	?	89µM	?	/
Nc1ccccc1N=c1ssnc1Cl	50µM	1.3µM	.	1.6µM	?	/
COc1ccccc1N=Cc1c(C)[nH]n(-c2ccc(C)cc2C)c1=O	.	50µM	?	.	?	.
O=C1OCCN1S(=O)(=O)Nc1ccccc1	.	44.7µM	.	.	79.4µM	/
COc1ccc(Cn2nnc(C(=O)Nc3cc(OC)ccc3OC)c2N)cc1	.	.	.	/	.	/
O=C(CSc1ncc2c(n1)-c1ccccc1N(Cc1ccc(F)cc1)S2(=O)=O)c1ccc(Br)cc1	.	.	.	/	.	/
CCc1ccc(NC(=O)CCNC(=O)Cn2cnc3ccccc3c2=O)cc1	.	.	.	.	50.1µM!	/
Cc1ccc2ncccc2c1[N+](=O)[O-]	.	.	.	.	.	.
S=c1[nH]nc(-c2cccnc2)n1-c1ccccc1	.	1.6µM	.	79µM	7.9µM	.
N#Cc1ccccc1S(=O)(=O)N1CCN(S(=O)(=O)c2ccc3c(c2)OCCO3)CC1	/	/	/	/	.	/
CC(C)c1ccc(S(=O)(=O)c2nnn3c2nc(NC2CCCC2)c2sccc23)cc1	.	.	.	/	.	/
OC(COc1ccccc1)CN1CCN(c2ccccc2)CC1 (stereo not given)	/	/	.	/	.	/
CN1C2=CC=CC=CC2=[N+](C)C12C=CC(=[N+]([O-])[O-])C=C2[N+](=O)[O-] (stereo not given)	35µM	32µM	?	.	.	?
Cc1ccc(-c2cc3c(n2-c2ccc(C)cc2)CC(C)(C)CC3=O)cc1	.	.	.	/	?	/
CC(=O)Nc1sc2c(c1C#N)CCN(Cc1ccccc1)C2	.	/	.	.	.	.
SMILES	BAZ2B inh	G9a block	HP1b chromo inh	Sfp inh	JMJD2A Tudor inh	L3MBTL1 block
O=C(c1cc(F)cc(F)c1)N1CCC(c2nc(-c3ccc(S(=O)(=O)N4CCCC4)cc3)no2)CC1	.	.	.	/	.	/
CC1(C)CC(=O)C(C=NCCN2CCN(C(=S)Nc3ccc(F)cc3)CC2)=C(O)C1	.	.[12.7 µM]	.	.	.	.
Cc1ccc(S(=O)(=O)N2CCCCC2C(=O)N2CCN(Cc3ccccc3)CC2)cc1 (stereo not given)	?	11.2µM	.	.	.	.
O=C(CCN1C(=O)C2C3CC(C(Br)C3Br)C2C1=O)OCC(=O)c1ccccc1 (stereo not given)	.	.	.	.	79.4µM	.
Cc1ccc(/C=C/c2nc3ccccc3[nH]2)o1	.	11µM	?	5µM	50µM	.
Cc1cccc(N(Cc2ccccc2)C(=O)CCl)c1	.	.	.	.	.	.
COc1c(Cl)cc(C(=O)NN)cc1Cl	.	/	.	50µM	.	.

Screening data (PubChem BioAssay)
